{"source": "the supplement of paper PMC6555819"}
{"system": "VDR:RXRa (NR concentration 270 nM, RXRa partner concentration 90 nM)", "experiment": "PBM binding z-score (relative to random genomic background probes); higher = stronger binding; sequences stand for … in GC…GCGATTGACAGCGTAGAATGAAGG", "experimental": "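Protein-binding microarray (Agilent 4x180K custom design, double-stranded 60-nt probes: 5' GC cap, 34-nt variable region, 24-nt constant primer region; full probe sequence given). Purified or IVT nuclear receptor:RXRα heterodimers (3:1 NR:RXRα, mostly 270:90 nM) or homodimers were incubated for 1 h in PBS with 2% milk and no ligand, then detected with Alexa488 antibodies. Fluorescence from o1-orientation probes (~5 replicates averaged) was converted to z-scores against 500 random hg19 background probes. Variable regions are seed direct-repeat (DR0–DR5) sites, all their single-nucleotide variants and half-site ablations.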"}
{"sequence": "CGAACTAGGTCATCGACAGGACAGTGAATAGTAA", "PBM binding z-score": 2.57}
{"sequence": "GCTTGTGGATCAAGGTTAAGAAAGACTAAGCTAA", "PBM binding z-score": 0.111}
{"sequence": "CGTAGCAGGCCAATCTGGGTCACTCAAGGCTTGA", "PBM binding z-score": 0.309}
{"sequence": "CCTACTGGGCCACGAAAGGTCATTGAATCAGTGA", "PBM binding z-score": 4.14}
{"sequence": "CGGACTAGGTCAGAACAGGACAGTGAAGGATGAT", "PBM binding z-score": 0.538}
{"sequence": "CTCGAAAGGCCGGTTGAGGTGAGTATACGGATAA", "PBM binding z-score": -0.304}
{"sequence": "ATATGTAGGTTAAGGGTCGTTCAGGTTGGTTCGC", "PBM binding z-score": 3.88}
{"sequence": "AAAGACAGGTGATGAAGGTAACTCAGGCTATCAT", "PBM binding z-score": 0.521}
{"sequence": "AGCTCTAGGTAAGACTCAGTTCAGTGAAGAACGC", "PBM binding z-score": 0.321}
{"sequence": "CCTATTAGTTGACCATAAGGGCAACAGAAGCTCG", "PBM binding z-score": 0.519}
{"sequence": "TTACCAAGGTGAGCTGAGGTCGTCGATCCAACTC", "PBM binding z-score": 3.49}
{"sequence": "TCGAGTAGGTTACAAATGGGGCATTCAGCTTTCT", "PBM binding z-score": 0.216}
{"sequence": "CCTGCTAGATCATGGTCAGCTAATCTACAGTATG", "PBM binding z-score": -0.447}
{"sequence": "TAGCCCAGGTCATGCGGGCCAGTATAGTGTCGGC", "PBM binding z-score": 3.7}
{"sequence": "AGTCAAAGTCCACTAGGTAACGTAAGATTCAGCT", "PBM binding z-score": -0.0687}
{"sequence": "TAGCCGAGGTCATGGGCCAGTATACCACGCGAAC", "PBM binding z-score": 5.46}
{"sequence": "TCATATAGGTAACAGGTGAAAGTCGGTGTGGTAA", "PBM binding z-score": 0.96}
{"sequence": "CGAACGAGGGCATGAGTTGAAAGCAAATGCCGAT", "PBM binding z-score": 1.25}
{"sequence": "AGAAAGAGGTTAAGATCAGGGAAACAGAATACAT", "PBM binding z-score": 1.25}
{"sequence": "TCTTGTAGCTCAATAGAGGTTAAGAAAGTGCGCT", "PBM binding z-score": 1.32}
{"sequence": "TAGCCTAGGTCAGATCGGGCCGGTATACGCTATA", "PBM binding z-score": 0.236}
{"sequence": "TGAATGAGGTTAAAGACCAGGGAACGTGGCGTCG", "PBM binding z-score": 1.09}
{"sequence": "AATACAGGGTCATCGTAGGCTAGAGTACGCACAG", "PBM binding z-score": 5.2}
{"sequence": "CTCGAACGGTCGGTTGAGGTGAGTATACGGATAA", "PBM binding z-score": -0.265}
{"sequence": "TCTTGTAGATCAAAGGTTAATAAAGCCGAAGCCT", "PBM binding z-score": 1.55}
{"sequence": "ACAGACAGGTCATGAAGGTAACTCAGGCTATCAT", "PBM binding z-score": 4.55}
{"sequence": "CAGCCTAGGTAAGGGCCAGTATAGGAGGAACGTT", "PBM binding z-score": -0.84}
{"sequence": "CCTACTGGGCCATTCAGAGATCATTGATCATATG", "PBM binding z-score": -0.415}
{"sequence": "AGAACGAGGGCACGCTGAGTTGATATCAGAGTAG", "PBM binding z-score": 2.02}
{"sequence": "CCTTACGGGTCACGAGGCTATAGCACGACGAGCG", "PBM binding z-score": 3.93}
{"sequence": "TCTAGCAGGCCAGAGGGTCACTAAAGAGGTACGG", "PBM binding z-score": 1.24}
{"sequence": "TAGCCTAGGTCATTGGGCCAGTAGAGTACGCATC", "PBM binding z-score": 2.26}
{"sequence": "GCTAGCAGCCCATTTGGGTCACTCAATGACGGGC", "PBM binding z-score": -0.389}
{"sequence": "CTACCAAGGTGAACAAGGCCGTTGATTACTATTC", "PBM binding z-score": 3.58}
{"sequence": "TCTTGTAGATCCAGCAGGTTAAGAAAGCCTGAGT", "PBM binding z-score": 0.306}
{"sequence": "CCTATCAGGCCAGGGTCACTCAAGCATTTCGCTT", "PBM binding z-score": 2.73}
{"sequence": "ACAGCCAGGTGATGAAGGTAACTCAGGCTATCAT", "PBM binding z-score": -0.126}
{"sequence": "CCTACTGGGCGATCAGGTCATTGATATCAACGTT", "PBM binding z-score": 1.67}
{"sequence": "CAAACTAGGACACGAAAGGTCAAAGTCGAATGAC", "PBM binding z-score": 4.78}
{"sequence": "CCTGCTATGTCATGGTCAGCTAATCTACAGTATG", "PBM binding z-score": -0.0549}
